According to PubChem BioAssay AID795 (NMMLSC, 2007):
Hit rate of the full screen: of about 24,000 compounds, about 130 (0.54%) were called active. The sample as a whole holds a higher share of actives than the screen did. Unmarked numbers belong to inactive results.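 Rule for the calls: active = side scatter shift above 30%; inactive = the rest.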

Test: activators of LNCaP prostate cell differentiation, primary screen, flow cytometry side scatter (AID 795);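 note: androgen-responsive LNCaP prostate cancer cells in charcoal-stripped serum medium; percent of cells past a gate set so DMSO wells show 10% shift; higher shift means more granular cells and more differentiation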
Details: 4 d, at 10 µM, hits give high values

| SMILES | side scatter shift |
| --- | --- |
| FC(F)Oc1ccccc1C1CC(c2ccc(Br)s2)Nc2ncnn21 (stereo unspecified) | 11% |
| COc1ccc(-c2nc(CS(=O)CC(=O)N3CCc4ccccc4C3)c(C)o2)cc1 (stereo unspecified) | 11% |
| O=C(CN1C(=O)C2C3C=CC(C3)C2C1=O)NCC1COc2ccccc2O1 (stereo unspecified) | 9% |
| O=C(c1ccco1)N1CCN(CC(=O)N(C2CCCCC2)C2CCS(=O)(=O)C2)CC1 (stereo unspecified) | 9% |
| OCCNCCCCOc1ccccc1F | 7% |
| CCN(c1ccc2c(c1)OCO2)S(=O)(=O)c1cc(Br)cc2c1N(C(=O)C1CC1)CC2 | 6% |
| Cc1cc(C)nc(SCc2nnc(SCC(=O)Nc3ncc(C)s3)n2Cc2ccco2)n1 | 16% |
| Cc1ncn(C23CC4CC(CC(O)(C4)C2)C3)n1 | 9% |
| CCCS(=O)(=O)N1CCN(C(=O)c2cccs2)CC1 | 14% |
| COc1ccccc1-n1cnc2cc(NS(=O)(=O)c3ccccc3)ccc21 | 11% |
| CCCN1Cc2cccc(C(=O)NCc3ccccc3)c2C1=O | 9% |
| O=C(CCCn1c(SCC(=O)c2ccc(F)cc2)nc2ccccc2c1=O)NCc1ccco1 | 8% |
| O=C(NC1CCCCC1)C1CCCN(S(=O)(=O)c2cccs2)C1 (stereo unspecified) | 4% |
| O=C(CSc1nc2[nH]ncc2c(=O)n1-c1ccccc1)N1CCCc2ccccc21 | 5% |
| COc1ccc(Cc2nnc(NC(=O)Cc3cccs3)s2)cc1 | 23% |
| Cc1cccc(C2c3c(n(C)c(=O)n(C)c3=O)N=C3c4ccccc4C(=O)C32)c1 (stereo unspecified) | 36% (active) |
| CC1=C(C(=O)OC2CCCCC2)C(c2cccnc2)n2ncnc2N1 (stereo unspecified) | 1% |
| CCOc1ccc(NC(=O)N(CCC(C)C)C(C)c2ccco2)cc1 (stereo unspecified) | 7% |
| O=c1cc(O)nc(SCc2ccccc2Cl)[nH]1 | 7% |
| COc1ccc(C2C3=C(OC(C)=O)c4ccccc4C3=Nc3c2c(=O)n(C)c(=O)n3C)cc1 (stereo unspecified) | 13% |
| Fc1cc(F)c2nc(N3CCOCC3)sc2c1 | 5% |
| CCCC(=O)Nc1cccc(-c2cn3ccsc3n2)c1 | 3% |
| CC(=O)N1CCc2cc(S(=O)(=O)Nc3ccccc3N3CCN(C)CC3)ccc21 | 15% |
| O=C(Cn1c(=O)n(Cc2ccco2)c(=O)c2ccccc21)NCC1CCCO1 (stereo unspecified) | 3% |

| SMILES | side scatter shift |
| --- | --- |
| Fc1ccc2nc(Nc3nc4c(s3)CCCC4)sc2c1 | 11% |
| Cn1c2ccccc2c2c(C(=O)N3CCN(c4ccc(F)cc4)CC3)cn(C3CCCC3)c(=O)c21 | 1% |
| O=C(NC(=O)c1ccc(Cl)c(Cl)c1)OC1CCS(=O)(=O)C1 (stereo unspecified) | 6% |
| COc1ccc(N2C(=O)C3CCCN3C2c2cccs2)cc1 (stereo unspecified) | 9% |
| CCOC(=O)c1cccc(NC(=O)CCc2c(C)nc3ncnn3c2C)c1 | 4% |
| CCN(Cc1ccccc1)C(=O)CSc1nc(C)cc2c1C(=O)OC2 | 4% |
| COc1ccccc1CNC(=O)CCCNS(=O)(=O)c1cccc2nsnc12 | 4% |
| COc1ccc(OC)c(CN2C(=O)CCC2(C)C(=O)NC2CCCCCC2)c1 (stereo unspecified) | 11% |
| C/C(N)=C(\C#N)C(=O)NCCc1ccccn1 | 16% |
| CCOC(=O)N1CCC(NC(=O)C(C)n2c3ccccc3c3cnn(C)c(=O)c32)CC1 (stereo unspecified) | 6% |
| C/C(=N\O)C1(C)N(O)C(C)(C)C(c2ccc(Br)cc2)=[N+]1[O-] (stereo unspecified) | 11% |
| O=c1ccn(Cc2ccccc2Cl)cc1 | 3% |
| CCOC(=O)c1ccc2[nH]c(C)c(CN3CCN(C)CC3)c(=O)c2c1 | 10% |
| COc1cccc2cc(C(C)N(CCCN3CCOCC3)C(=O)Nc3ccc(Cl)cc3)oc12 (stereo unspecified) | 6% |
| O=C1NC(c2ccncc2)Nc2sc3c(c21)CCCC3 (stereo unspecified) | 3% |
| COc1ccc(CCNC(=O)CSc2nnc(CNC(=O)c3cccs3)o2)cc1OC | 10% |
| Nc1ccc(-n2nncc2-c2ccco2)cc1 | 2% |
| Cc1c(NC(=O)C(C)OC(=O)c2cc3c4ccccc4n(C)c3s2)c(=O)n(-c2ccccc2)n1C (stereo unspecified) | 7% |
| O=C(NCCN1CCOCC1)c1ccc2c(c1)ncn2C1CCCC1 | 8% |
| CC12CN3CC(C)(CN(C1)C3c1ccc(Cl)cc1Cl)C2=O (stereo unspecified) | 7% |
| CCOC(=O)Cn1c(N)c(C(=O)OC)sc1=S | 0% |
| CC1=NCCN1S(=O)(=O)c1ccc(Br)c(C)c1 | 16% |
| CSCCC(NC(=O)C1CCC(C)CC1)C(=O)NCc1ccco1 (stereo unspecified) | 3% |
| Cc1nn(Cc2ccc(Cl)c(Cl)c2)c(C)c1NC(=O)c1cc(C2CC2)on1 | 13% |

| SMILES | side scatter shift |
| --- | --- |
| COCCN1C(=O)c2oc3c(C)cc(C)cc3c(=O)c2C1c1cccc(O)c1 (stereo unspecified) | 3% |
| CCC(C)(C)n1nnnc1C(c1ccccc1OC)N1CCSCC1 (stereo unspecified) | 10% |
| N#CC1=C(N)C(C#N)(C#N)[C@H](c2ccsc2)[C@H]2COCC=C12 | 9% |
| O=C(O)CCC(=O)Nc1ccc(N2CCOCC2)cc1 | 6% |
| CCOC(=O)C1CCCN(C(=O)Cn2ncc3c(=O)oc4ccc(C)cc4c32)C1 (stereo unspecified) | 5% |
| O=C(c1ccco1)N1CCN(c2cccc(Cl)c2)CC1 | 16% |
| CC(=O)NC(C)c1nc2ccccc2n1Cc1ccccc1F (stereo unspecified) | 7% |
| Cc1ccc(-c2nc(CS(=O)CC(=O)NC3CCCC3)c(C)o2)cc1 (stereo unspecified) | 7% |
| CCCC1CC(C)(C(=O)Cn2[nH]c(=O)ccc2=O)OC1=O (stereo unspecified) | 1% |
| CC(C)n1c(NCc2c[nH]c3ccccc23)nc2ccccc21 | 14% |
| CCc1c(C)nc(N2CCN(Cc3ccccc3)CC2)[nH]c1=O | 8% |
| Cc1ccc2nc3n(c(=O)c2c1)CCC3 | 8% |
| CC1C=CCC2C(=O)N(c3cccc(C(=O)N4CCCCCC4)c3)C(=O)C12 (stereo unspecified) | 3% |
| COc1ccc(NC(=O)C2CCCN(S(=O)(=O)c3cccc4cccnc34)C2)cc1 (stereo unspecified) | 6% |
| CCn1c(SCC(=O)Nc2ccc3c(c2)OCCO3)nc2c(c1=O)SC(C)C2 (stereo unspecified) | 8% |
| CC(C)C[C@H](NC(=O)Nc1cccc(C(F)(F)F)c1)C(=O)O | 12% |
| CC1(C)CC(=O)C=C(NCc2ccncc2)C1 | 6% |
| CCOC(=O)c1nc(-c2ccc3c(c2)OCO3)[nH]c1C | 7% |
| O=C(c1ccc(=O)[nH]c1)N(Cc1ccco1)C1(C(=O)NC2CCCCC2)CCCCC1 | 1% |
| O=S(=O)(Nc1ccccn1)c1ccc(Oc2ccccc2)cc1 | 13% |
| CCOC(=O)C1CCN(C(=O)CSc2cc(=O)n(C)c3ccccc23)CC1 | 8% |
| CCCCc1nccn1CCn1ccnc1CCCC | 7% |
| Cc1ccc(-c2noc(-c3ccccc3C(=O)NCC3CCCO3)n2)cc1 (stereo unspecified) | 5% |
| COc1cccc(NC(=O)Nc2nnc(N3CCCCC3C)s2)c1 (stereo unspecified) | 6% |

| SMILES | side scatter shift |
| --- | --- |
| Cc1noc(C)c1S(=O)(=O)N1CCCC(C(=O)Nc2nccs2)C1 (stereo unspecified) | 13% |
| Cc1cc(C)c(C)c(S(=O)(=O)Nc2ccc(O)cc2)c1C | 3% |
| Cn1c(=O)cc(SCC(=O)N2CCCC2)c2cc(Cl)ccc21 | 9% |
| COCCCNC(=O)c1ccc(CNS(=O)(=O)c2ccc(NC(C)=O)cc2)cc1 | 15% |
| CCn1cc(C(=O)N2CCN(C3CCCCC3)CC2)c2cc(OC)c(OC)cc2c1=O | 7% |
| Cc1cccn2c(=O)c3cc(C#N)c(=O)n(CCCN4CCOCC4)c3nc12 | 4% |
| CCOC(=O)C1CCCN(C(=O)c2ccc(CS(=O)(=O)c3ccc(Br)cc3)o2)C1 (stereo unspecified) | 8% |
| Cn1c(C(=O)NCCCN2CCN(c3cccc(Cl)c3)CC2)cc2c(=O)n(C)c3ccccc3c21 | 92% (active) |
| CCOC(=O)N1CCC(NC(=O)c2cnn3ccccc23)CC1 | 2% |
| CCCN1CCN(CCCNC(=O)CN2C(=O)COc3ccccc32)CC1 | 7% |
| Cc1cccc(N2C(=O)SC(N(CC(=O)O)c3cccc(C)c3)C2=O)c1 (stereo unspecified) | 5% |
| CCOC(=O)CNC(=O)CN1C(=O)CCSc2ccccc21 | 7% |
| OCc1nc(CO)n(Cc2ccccc2)n1 | 7% |
| Cc1ccc(S(=O)(=O)N2CCCC2CO)cc1 (stereo unspecified) | 16% |
| CCN(CC)CCCNC(=O)c1cc(-c2cccc(Cl)c2)on1 | 33% (active) |
| COc1ccc2c(c1)CCc1c(C(=O)Nc3c(C)n(C)n(-c4ccccc4)c3=O)noc1-2 | 1% |
| Cc1ccc(C(c2sc3nc(C)nn3c2O)N2CCN(c3ccccc3)CC2)cc1 (stereo unspecified) | 10% |
| CCOC(=O)c1ccc(NC(=O)Cn2nnc(-c3ccc(C)cc3)n2)cc1 | 12% |
| COc1ccc(OCc2ccc(-c3nc4ccccc4c(=O)n3N)o2)cc1 | 6% |
| CC(C)Nc1nc(N(c2ccccc2)c2ccccc2)nc(-n2ccnc2)n1 | 10% |
| O=C(CSc1nnc2ccccn12)c1ccccc1 | 3% |
| COc1ccc(OC)c(NC(=O)CC(Cc2ccccc2OC)C(=O)O)c1 (stereo unspecified) | 15% |
| Cc1ccnc(N2C(=O)c3ccccc3C2Nc2ccc3c(c2)OCCO3)c1 (stereo unspecified) | 7% |
| O=C(COC(=O)C12CC3CC(CC(C3)C1)C2)NCc1ccco1 | 12% |
